Bioassay records (PubChem)
GALK inh: qHTS Assay for Inhibitors of Human Galactokinase (GALK); P51570; Purified GALK, Kinase-Glo residual ATP luminescence; Potency, µM (doses to about 57.5 µM), hits mostly inhibitors; hit rate 0.007% among 270,000; AID 1868, 2009
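Human GALK (5 nM) with 35 uM ATP and 100 uM galactose in 20 mM HEPES pH 8.0, 5 mM MgCl2, 60 mM NaCl, 1 mM DTT, 0.01% BSA. After 1 h at room temperature, leftover ATP was read by Kinase-Glo Plus luminescence.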
TrxR1 substrate: qHTS Assay for Substrates of Mammalian Selenoprotein Thioredoxin Reductase 1 (TrxR1): qHTS; hit rate 0.01% among 390,000; Potency, µM (highest dose often 114 µM); purified TrxR1 substrate turnover, NADPH consumption readout; further: nearly all actives have a fitted effect of over 50% in size
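Rat TrxR1, dispensed at 90 nM, was prereduced with 400 uM NADPH (final) for 5 min at ~22 deg C, then incubated with compound 15 min before 400 uM selenite. A first-read NADPH fluorescence drop versus no-compound background flagged substrates.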
rTrxR1 inhibitor: qHTS Assay for Inhibitors of Mammalian Selenoprotein Thioredoxin Reductase 1 (TrxR1): qHTS | Potency, µM (titrated, usually from 114 µM), hits mostly inhibitors | hit rate 1% among 390,000 | Thioredoxin reductase 1, cytoplasmic (Rattus norvegicus), O89049 | recombinant rTrxR1, NADPH fluorescence consumption, selenite substrate | AID 588453, 2011; further: nearly all actives have a fitted effect of over 65% in size
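Rat TrxR1 (90 nM in the dispensed reagent) was pre-reduced with 400 uM NADPH for 5 min at room temperature, then incubated with compound for 15 min. After 400 uM selenite was added, NADPH fluorescence (Ex 340/Em 450 nm) was followed for 8 min.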
PKM2 activator: qHTS Assay for Activators of Human Muscle isoform 2 Pyruvate Kinase; Pyruvate kinase PKM (Homo sapiens), P14618; purified PKM2, Kinase-Glo ATP luminescence, activation; response scale: 0% is enzyme alone, no compound; Potency, µM (highest dose often 57.5 µM), usual class: activators; hit rate 0.34% among 260,000; AID 1631, 2009; further: nearly all actives have a fitted effect of over 55% in size
Target sequence (P14618 whole entry, looked up, canonical isoform): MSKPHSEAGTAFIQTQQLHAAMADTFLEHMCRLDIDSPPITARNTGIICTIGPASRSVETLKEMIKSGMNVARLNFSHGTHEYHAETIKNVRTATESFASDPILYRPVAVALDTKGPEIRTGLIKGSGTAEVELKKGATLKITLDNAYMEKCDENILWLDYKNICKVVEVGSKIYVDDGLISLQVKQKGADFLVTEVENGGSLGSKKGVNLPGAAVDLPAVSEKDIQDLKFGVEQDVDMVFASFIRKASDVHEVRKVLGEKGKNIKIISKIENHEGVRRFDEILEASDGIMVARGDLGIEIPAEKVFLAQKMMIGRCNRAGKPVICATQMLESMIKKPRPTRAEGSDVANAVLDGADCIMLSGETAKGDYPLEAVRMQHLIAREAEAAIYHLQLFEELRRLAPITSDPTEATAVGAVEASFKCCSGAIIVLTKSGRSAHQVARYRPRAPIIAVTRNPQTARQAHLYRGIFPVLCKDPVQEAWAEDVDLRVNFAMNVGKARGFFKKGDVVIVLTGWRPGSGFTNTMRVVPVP
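Purified hPK-M2 (>95% pure) converted ADP (0.1 mM final) to ATP with 0.5 mM PEP in 50 mM imidazole pH7.2, KCl, MgCl2, Tween 20, BSA; 1 h at room temperature. ATP detected by Kinase-Glo luminescence.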
PI4K2A inh: qHTS for small molecular inhibitors of PI4K2A; Phosphatidylinositol 4-kinase type 2-alpha (Homo sapiens), Q9BTU6; purified PI4K2A, ADP-Glo luminescence, 1 h; hits give low values; activity change, negative = inhibition, % at 76.9 µM; hit rate 0.13% among 420,000; AID 1346378, 2018; in the data active means activity change below about -50%; inconclusive means mostly about -30% to -49%
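Compounds are screened against recombinant PI4K2A using PI as substrate and ATP, the latter dispensed at 300 microM. Reactions run one hour at ambient temperature before ADP-Glo detection; full inhibition defined by wells lacking enzyme.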
Numbers stand for hits; . = inactive; ? = inconclusive; / = not tested or not shown; ! = not confirmed by another sample; [ ] = another dose, or the depositor's remark. The list is not random: actives were taken first. Their share in the collection is about 1.2%. Unless noted, the call rests on the fitted dose curve; in most records, active means well fitted curve in the direction sought with a large enough effect; inconclusive means small, poorly fitted or top-dose-only effect, or another doubt; inactive means no such curve, though single readings can be large; an effect the other way counts as inactive or inconclusive.

SMILES | GALK inh | TrxR1 substrate | rTrxR1 inhibitor | PKM2 activator | PI4K2A inh
CN(C)c1ccc(C=O)cc1Cl | / | . | . | / | /
COc1ccc(N2CCN(C(CNS(=O)(=O)c3ccc(OC)c(C)c3)c3ccco3)CC2)cc1 (stereo unspecified) | / | . | . | / | .
CCOC(=O)[C@]12CCCC=C1N(CCCOC)C(=O)[C@@H]2CC(=O)N1CCCCC1 | / | / | / | / | .
COc1ccc(CN(C)C(=O)C2CCCN(c3nc4ccccc4o3)C2)cc1 (stereo unspecified) | / | / | / | / | .
Cc1cc(N2CCOCC2)c2c(N)cc(C)c(C)c2n1 | . | . | . | . | .
N#Cc1nccnc1S(=O)(=O)c1cccs1 | / | . | 0.32µM | ? | .
Cc1ccc(C)c(NC(=O)c2nc(S(=O)(=O)Cc3ccc(F)cc3)ncc2Cl)c1 | / | . | 1.6µM | / | .
O=C(CCCl)NCc1ccccc1 | / | / | / | / | .
O=[N+]([O-])c1ccc(/C=C2\CCC(C3=CCCC3)=C2N2CCOCC2)cc1 | . | . | 40µM | . | .
Cc1cc(-c2csc(NC(=O)c3ccc(=O)[nH]c3)n2)c(C)n1Cc1ccco1 | / | . | . | 10µM | -61.8
CCOC(=O)c1sc(=S)n(-c2ccc(OC)cc2)c1C | . | . | . | . | .
CCOC(=O)c1cnc2ccc(OC(F)(F)F)cc2c1Nc1ccccc1C(=O)O | / | . | . | / | .
COc1cc(/C=C2\C=CC(=O)O2)cc(OC)c1 | . | . | . | / | .
CN1CCc2cccc3c2[C@@H]1Cc1ccc(O)c(O)c1-3 | . | . | 14.1µM | ? | .
Cc1ccccc1NC(=O)Cc1nc(COC(=O)c2ccc(S(C)(=O)=O)c([N+](=O)[O-])c2)cs1 | / | . | 3.2µM | / | .
O=[N+]([O-])c1ccc(S(=O)(=O)N2CCN(c3nc(-c4cccs4)nc4ccccc34)CC2)cc1 | / | . | . | / | /
COc1ccc(Br)cc1C1NC(c2ccc3c(c2)OCO3)=CC(c2ccccc2O)N1 (stereo unspecified) | / | .[0.0914 µM] | . | / | /
O=C(CN1C(=O)C(=O)c2ccccc21)NCCc1ccccc1 | . | . | . | 32µM | .
O=S(=O)(c1cnc(Cl)c(Cl)c1)N1CCc2ccccc21 | . | . | . | 3.55µM | .
Cn1cc(CCNC(=O)CC2C(=O)NCCN2Cc2cccc(Oc3ccccc3)c2)cn1 (stereo unspecified) | . | . | 25.1µM | . | .
O=C(Nc1ccc2oc(-c3cccnc3)nc2c1)c1ccco1 | . | . | ? | . | .
CN1CCN(C(c2ccccn2)c2cc(Cl)c3cccnc3c2O)CC1 (stereo unspecified) | . | . | ? | . | .
CC(C)Cn1c(=O)c2ccccc2n2c(CCC(=O)N3CCN(c4ccccc4)CC3)nnc12 | / | . | . | / | .
Clc1ccc(-c2nnn3c2nc(NCc2ccc4c(c2)OCO4)c2ccccc23)cc1 | / | . | . | / | .
COC(=O)CSc1nc2c(c(-c3ccc(O)cc3)c1C#N)CCCC2 | . | . | . | . | .
SMILES | GALK inh | TrxR1 substrate | rTrxR1 inhibitor | PKM2 activator | PI4K2A inh
N#CC1=C(S)N(c2ccccc2)C(c2ccc(-c3cccc(Cl)c3)o2)NC1=O (stereo unspecified) | . | . | 40µM | . | .
CN1CCCN(S(=O)(=O)c2ccc3ccccc3c2)CC1 | . | . | ? | 20µM | .
Nc1cccc2c1C(=O)N(C(=O)/C=C/c1cccc(F)c1)C2=O | . | . | 28µM | . | .
CCN(c1ccccc1)S(=O)(=O)c1ccc(NC(=O)c2cc(=O)c3cc(C)cc(C)c3o2)cc1 | / | . | . | / | .
CC1=NOC(=O)/C1=C\c1ccc(-c2cc(Cl)ccc2Cl)o1 | . | . | 15.8µM | . | .
CC1Cc2ccccc2C[N+]1(C)CC(=O)c1ccc(I)cc1 (stereo unspecified) | / | . | . | / | /
CC(=O)c1sc(NC(=O)c2ccc(Cn3cc(Br)cn3)o2)nc1C | . | . | . | 11µM | .
O=C1NC(=O)C(c2ccccc2[N+](=O)[O-])=C1Nc1ccc(O)c(Cl)c1 | / | . | 2.67µM! | . | .
O=C(c1ccccc1F)N1c2nc(-c3ccco3)nn2C2(CCCCC2)[C@@H]2CCCC[C@@H]21 | / | . | 25µM | / | .
N#C/C(=C\c1ccc([N+](=O)[O-])o1)c1nc2ccccc2[nH]1 | . | . | 2.8µM | . | .
O=C(CN1CCC(c2nc3ccccc3s2)CC1)N1CCCCC1 | . | . | . | . | .
COc1ccc(S(=O)(=O)N2CCC(C(=O)c3ccc4c(c3)OCCO4)CC2)cc1 | . | . | . | . | .
O=c1[nH]c(Nc2ccc(F)cc2)cc2ccccc12 | . | . | 11.2µM | . | -51.3
COc1ccc(C(=O)N2CCC(c3ccncc3)CC2)cc1OC | / | . | . | / | .
Cc1nn(-c2ccccn2)c2c1C(=O)C(Br)CC2 (stereo unspecified) | . | . | 13µM | . | .
Nc1ccc(S(=O)(=O)c2cc(O)c3ccccc3c2O)cc1 | / | . | 2.82µM | / | .
CCOC(=O)/C=C1\CN(Cc2cc(OC)c(OC)c(OC)c2)S(=O)(=O)c2ccc(C(F)(F)F)cc21 | / | . | 50.1µM! | . | .
COC(=O)c1ccc(C2Nc3cccc4cccc(c34)N2)cc1 | . | . | . | . | .
CCCc1ccc(C(=O)O/N=C(\N)c2ccccn2)cc1 | . | . | . | .[11.5 µM] | -85.1
CCOC(=O)[C@]12CCCC3=C1N(CCC3)C(=O)[C@@H](CC(=O)NCCCOC)C2 | / | / | / | / | .
Cc1oc2ncn(CC(C)C)c(=O)c2c1C(=O)N(Cc1ccccc1)C(C)C | / | . | . | / | .
N#CC1(NC(=O)Cn2ncc(Cl)c(Cl)c2=O)CCCCC1 | / | . | 5µM | / | .
Cc1cc(NC(=O)CSc2nnc(-c3ccoc3C)o2)no1 | . | . | . | 15.8µM | .
O=C(O)c1cc(/C=C/C(=O)c2cc(F)ccc2O)c2c(c1)COCO2 | / | . | 44.7µM | . | .
COCCn1nnnc1C(c1cc2c(C)cc(C)cc2[nH]c1=O)N1CCCCCC1 (stereo unspecified) | . | . | 39.8µM | . | .
C=CCn1c(SCC(=O)NC2CCCC2)nc2scc(-c3ccco3)c2c1=O | . | . | 35µM | . | ?
CO/N=C(\Cn1ncc(N2CCCC2)c(Cl)c1=O)c1ccc(Cl)cc1 | . | . | . | 14µM | .
O=C(CCS(=O)(=O)c1ccc(Br)s1)NCc1ccccc1 | . | . | . | . | .
